# According to ChEMBL document CHEMBL4513216, “Probing the Open Global Health Chemical Diversity Library for Multistage-Active Starting Points for Next-Generation Antimalarials” (ACS Infect Dis, 2020):
# Hit rate of the full screen: of about 69,000 compounds, about 8,600 (12%) showed an effect of 50% or more. Many of the other results were omitted from the sample, so strong results are more common in it than they were.
# Tested on: Plasmodium berghei
# Experiment: Screen against P. berghei liver stage (PbLuc), transformed with Luciferase, at 10uM
# Format: functional, HepG2
# Settings: tested at 10 uM
row,SMILES,INHIBITION
1,CCn1nc(C)c2nc(C(C)C)nc(NCC(=O)N3CCOCC3)c21,48.2%
2,O=C1NCCCc2c1oc1ccc(O)c(CN3CCOCC3)c21,58.1%
3,COC[C@@H]1CCC[C@@]12CN(Cc1ccc(C)s1)CCO2,14.1%
4,CC(C)NC(=O)Cn1cc(-c2ccccc2)ncc1=O,12.9%
5,Cc1nccn1[C@@H]1CC[C@@H](NC(=O)CCCn2cccn2)[C@H]1O,4.13%
6,CN1CCN(S(=O)(=O)c2cccc(C#N)c2)c2ccc(F)cc21,62.4%
7,COC1CCCOC12CCN(C(=O)NCCc1cccs1)CC2 (stereo not drawn),-142%
8,CS(=O)(=O)c1ccc(NCc2ccc(F)cc2)cn1,-32.7%
9,Cc1nc(C(=O)N2CCCC(c3cc(C(F)(F)F)[nH]n3)C2)c[nH]1 (stereo not drawn),33.8%
10,COc1ccc(-c2ccccc2CN)c(OC)c1,-58%
11,Cc1cnn(CC2CCCCN2Cc2cnc(C)s2)c1 (stereo not drawn),-7.05%
12,CSCC(=O)N1CCOC(c2nc(C)n[nH]2)C1 (stereo not drawn),36.8%
13,CCCn1nc(C)c2c(C(F)F)cc(=O)n(CC(=O)O)c21,-7.59%
14,CCCNC(=O)Nc1ccc2c(c1)N(S(=O)(=O)CC)CC2,36.3%
15,CC(NC(=O)NCCc1nc(C(F)(F)F)cs1)C(=O)N(C)C (stereo not drawn),-15.5%
16,COc1ccc(NCc2c[nH]nc2-c2cccnc2)cc1,56.8%
17,COCCN1CCC(CNC(=O)c2cc(Cl)c[nH]2)CC1,72.3%
18,CC(C)n1nc(Cn2cccn2)c2c1CN(C1CCOC1)C2 (stereo not drawn),-12.1%
19,COc1cc(OC)c(C2SCC(=O)Nc3n[nH]cc32)cc1OC (stereo not drawn),26.8%
20,Cc1n[nH]c(C)c1CNC(=O)N(Cc1ccccc1)CC(C)(C)O,68%
21,N#Cc1cccc(S(=O)(=O)NC(=O)c2csc(-c3ccco3)n2)c1,24.3%
22,CC(C)C(CNCc1cccc2c1OCO2)N1CCOCC1 (stereo not drawn),24.8%
23,COc1cccc2ccc(CN3CCN(c4ncccn4)CC3)nc12,39.8%
24,COCC1CCN(C(=O)c2cc(O)nc(CC(C)C)c2)CC1,51.1%
25,Cc1nnc(CN(C)C2CCN(c3cccc(-c4cscn4)c3)CC2)o1,23.5%

row,SMILES,INHIBITION
1,COc1ccccc1N1CCN(Cc2ncc(C)c(OC)c2C)CC1=O,37.4%
2,Cc1noc([C@H]2C[C@@H]3CCN(CC4CCOCC4)C[C@H]3O2)n1,27.7%
3,Cc1nsc(N2CCN(CC(=O)NCc3cccnc3)CC2)n1,-101%
4,Cc1cnc(NCC(C)(C)N2CCOCC2)nc1,65.7%
5,O=C(NCC(F)(F)F)c1ccc(-c2ccco2)[nH]c1=O,14.4%
6,Cc1ccc(CN(CCCN(C)C)Cc2cnc(N(C)C)nc2)o1,15.395%
7,CC1(C(=O)NC2CCCC2)CCCN(c2ncccn2)C1 (stereo not drawn),0.301%
8,CC1N(c2cnn(C)c2)C(=O)COC12CCN(Cc1ccco1)CC2 (stereo not drawn),16.6%
9,CNC(=O)CN1CCOCC12CCN(CCc1ccccc1)CC2,38.1%
10,O=C(NCC1CC1)c1ccc(NC(=O)c2ccco2)cc1,-64.3%
11,Cc1cc(C)c(CNC(=O)NCC2COCCO2)c(=O)[nH]1 (stereo not drawn),23.45%
12,CS(=O)(=O)CCC(=O)N1C[C@H]2CC[C@@H](C1)N(Cc1ccccn1)C2=O,5.38%
13,COCC(=O)N1CCN(CCn2cccn2)c2nc(C)ccc2C1,21.4%
14,CNC(=O)CCc1cc(C)nc(C2CCCCN2)n1 (stereo not drawn),26.3%
15,CCc1n[nH]c(C2CN(C(=O)CCc3cccs3)CCO2)n1 (stereo not drawn),51.3%
16,O=C(CN1C(=O)CCNC1=O)N1CCOC(c2ccc(F)cc2)C1 (stereo not drawn),-141%
17,COCc1nc(C(=O)NS(=O)(=O)c2ccc(F)cc2F)cs1,-1.95%
18,CS(=O)(=O)NCc1nnc2n1CCN(Cc1ccncc1)C2,64.9%
19,N#Cc1cccc(Oc2ccc(CN3CCCC3)cc2Cl)n1,55%
20,CC(C)n1ccnc1CN1CCCN(C(=O)CN(C)C2CC2)CC1,40%
21,COc1cccc(Cl)c1C(C(=O)O)N(C)Cc1nnc(C)o1 (stereo not drawn),52.2%
22,CN(C)CCNC(=O)CCC1CCN(C(=O)c2ccc(Cl)cc2O)CC1,50.4%
23,CCOc1ccc(Cl)c(C(=O)N2CCCC(c3cc(C)[nH]n3)C2)n1 (stereo not drawn),-4.13%
24,CCOC(=O)N1CCN(c2nc(C)ncc2CC)CC1,47.1%
25,O=C(c1ccc[nH]1)N1CCc2ncc(Cn3cccn3)n2CC1,25.6%

row,SMILES,INHIBITION
1,CN1CCOC(C(=O)Nc2ccc3c(c2)nc(C(C)(C)C)n3C)C1 (stereo not drawn),93.9%
2,Cc1ccc(S(=O)(=O)NC[C@H]2OC[C@@H](NCc3ccncc3)[C@@H]2O)cc1,53.2%
3,Cc1nn(C)c(C)c1C(C)NCc1ccsc1 (stereo not drawn),-14.5%
4,CCn1nc(C)c(C(=O)Nc2ccc3c(c2)C(C)(C)C(=O)N3C)c1C,23.4%
5,CC(C)c1n[nH]c(C2CN(CCCS(C)(=O)=O)CCO2)n1 (stereo not drawn),0.914%
6,Cc1csc(C2CCCCN2C(=O)c2cn[nH]c2C)n1 (stereo not drawn),11.6%
7,Cc1ccc(CN(C)Cc2nc3ccc(F)cc3[nH]2)cn1,44.2%
8,O=C(c1ccncc1)N1CCC2(CC1)CCN(Cc1ccccn1)C2=O,14.6%
9,CCC(N)c1ccccc1OCC(=O)N1CCCC1 (stereo not drawn),-42.3%
10,Cc1cc(CC(=O)NC2CCCN(c3ccccc3F)C2=O)n[nH]1 (stereo not drawn),13.6%
11,CCc1cc(N2CCC(NCCc3ccccc3F)CC2)nc(C)n1,11%
12,CC(c1cccnc1)N(C)Cc1cc2cc3c(cc2[nH]c1=O)OCO3 (stereo not drawn),27.6%
13,N#Cc1c(Cl)nsc1NCCN1CCOCC1,39.9%
14,COc1cc(CNCC(O)c2ccc(C)cc2)cc2c1OCO2 (stereo not drawn),-5.25%
15,O=C(c1ccc[nH]1)N1C[C@H]2CN(Cc3cccc(F)c3)C(=O)[C@H]2C1,8.53%
16,COCCN1C[C@@H]2CC[C@H]1CN(CC(=O)Nc1ccn(C)n1)C2,21.2%
17,CC(C)Oc1ccc(NCc2ccc([S+](C)[O-])cc2)c(F)c1 (stereo not drawn),93.1%
18,CCOC1CC2(CCN(C(C)=O)CC2)c2cc(F)ccc21 (stereo not drawn),-33.9%
19,Cc1cc(C)n(CC(=O)Nc2cc(-c3ccncc3)[nH]n2)n1,5.94%
20,CN1CC2(CCN(C(=O)c3ccc4nonc4c3)CC2)CC1=O,-6.01%
21,COCCO[C@H]1CCN(c2ccc(C)nn2)[C@H]1Cc1cccnc1,5.68%
22,CN(Cc1ccco1)C(=O)[C@H]1CSCN1C(=O)OC(C)(C)C,29.6%
23,Cc1cc(NCC2CCCO2)cc(=O)n1C (stereo not drawn),29.3%
